± gives the standard deviation.

The test system of assay [1] is MILI (PIWIL2) piRISC loaded with L1MC piRNA (26 nt). As to the kind of experiment: pre-steady-state target cleavage rate (min^-1); guide: L1MC piRNA 5'p-UAACUAAAUACUAUGCAAGCUGUAGG; higher = faster piRNA-guided slicing of the target. Particulars: auxiliary factor: 500 nM mouse GTSF1. In a few lines: (§1)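 The pre-steady-state cleavage rate was derived from a burst-and-steady-state fit of Cleave-'n-Seq data. For these assays, 1 nM active affinity-purified piRISC loaded with a single synthetic guide was mixed with […] a transcribed, DNA-blocked target RNA library in HEPES–potassium acetate buffer at 33 °C, with or without 500 nM GTSF1 partner protein, for 0–8 or 0–960 min. Sequencing counts of uncleaved targets were normalised to depth and to weakly complementary targets, and k3 was capped at 0.0001 min^-1 after three trials were pooled.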

The test system of assay [2] is EfPiwi piRISC loaded with L1MC piRNA (26 nt). As to the kind of experiment: pre-steady-state target cleavage rate (min^-1); auxiliary factor: 500 nM Ephydatia muelleri Gtsf1; guide: L1MC piRNA 5'p-UAACUAAAUACUAUGCAAGCUGUAGG; MIWI and MILI are mouse PIWI proteins and EfPiwi is from a freshwater sponge; tags in brackets are library labels; higher = faster piRNA-guided slicing of the target. A digest of the protocol:
as §1

In the case of UCCUGCUACAGGUUCCAUAGUAUUUAGUUA, the entries for the “pre-steady-state target cleavage rate” value in assay [1] and in assay [2] were 0.00943 ± 0.0066 and 0.00222 ± 0.0021, respectively.
On the same counts, the results for UCCUGGAUCAGCUUGCAUAGGAUUUAGUUA are 0.0049 ± 0.0037 and 0.0025 ± 0.0024.
The like results for UCCUCCUACAGCUUGCAUACGUAUUUAGUUA were, in that order, 0.00561 ± 0.0046 and 0.0035 ± 0.0025.
On the same counts, the results for UCCUGGUACAGCUUGCAUACUAUUUAGAAA are 0.0227 ± 0.011 and 0.00236 ± 0.0018.
Turning to UCCUGGAACAGCAUCCAUAGUAUUUAGUUA, the “pre-steady-state target cleavage rate” value came out at 0.195 ± 0.045 in assay [1] and 0.0025 ± 0.0021 in assay [2].
On the same counts, the results for UCCUGGAUCAGCUUGCAUAGUUUUUAGAUA are 0.0159 ± 0.0066 and 0.00428 ± 0.0026.

Values taken from the supplement of paper PMC10338343.
